Screen size: about 5,500 compounds; about 2,000 (36%) were called active. Roughly 18% stayed inconclusive and do not appear here. Rule as the data show it: active = normalized growth mostly below about 0.91 (no sharp cut-off); inconclusive = no clear call, values can overlap the other calls; inactive = mostly above about 0.92. The list shows a part of the results.
Experiment: chemical genetic growth profiling, strain panel (AID 1159580);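 also: tested at 20 µM; growth read once vehicle control cultures reached saturation at 30 °C; 1 = growth at the plate median or of vehicle wells; lower values mean less growth of the strain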
Conditions: growth OD

Measured: normalized growth

COc1ccc(C2Sc3ccccc3N(CCN(C)C)C(=O)C2OC(C)=O)cc1 (stereo not given)
inactive: S. cerevisiae deletion strains, locus YKL009W, strain mrt4, stronger effect = lower value 1.04 | S. cerevisiae deletion strains, locus YKL068W, stronger effect = lower value 1.02 | S. cerevisiae deletion strains, locus YKL085W, strain MDH1 (second series), stronger effect = lower value 1.03 | S. cerevisiae deletion strains, locus YKL085W, strain MDH1, stronger effect = lower value 1.03 | S. cerevisiae deletion strains, locus YKL160W, strain elf1, stronger effect = lower value 0.972 | S. cerevisiae deletion strains, locus YKL190W, strain CNB1, stronger effect = lower value 0.994 | S. cerevisiae deletion strains, locus YKR001C, strain vps1, stronger effect = lower value 1.04 | S. cerevisiae deletion strains, locus YKR026C, strain gcn3, stronger effect = lower value 0.931 | S. cerevisiae deletion strains, locus YKR091W, strain srl3, stronger effect = lower value 0.983 | S. cerevisiae deletion strains, locus YLL001W, strain dnm1, stronger effect = lower value 0.944 | S. cerevisiae deletion strains, locus YLL026W, stronger effect = lower value 0.983 | S. cerevisiae deletion strains, locus YLL041C, strain sdh2, stronger effect = lower value 0.956 | S. cerevisiae deletion strains, locus YLR027C, strain aat2, stronger effect = lower value 0.974 | S. cerevisiae deletion strains, locus YLR039C, strain RIC1, stronger effect = lower value 1.04 | S. cerevisiae deletion strains, locus YLR058C, strain SHM2, stronger effect = lower value 1.01 | S. cerevisiae deletion strains, locus YLR102C, strain apc9, stronger effect = lower value 1.04 | S. cerevisiae deletion strains, locus YLR113W, strain HOG1, stronger effect = lower value 1.01 | S. cerevisiae deletion strains, locus YLR221C, strain rsa3, stronger effect = lower value 0.989 | S. cerevisiae deletion strains, locus YLR258W, strain gsy2, stronger effect = lower value 0.974 | S. cerevisiae deletion strains, locus YLR262C, strain YPT6 (second series), stronger effect = lower value 0.977 | S. cerevisiae deletion strains, locus YLR262C, strain YPT6, stronger effect = lower value 1.04 | S. cerevisiae deletion strains, locus YLR268W, strain sec22, stronger effect = lower value 1.03 | S. cerevisiae deletion strains, locus YLR320W, strain mms22, stronger effect = lower value 1.02 | S. cerevisiae deletion strains, locus YLR330W, strain CHS5, stronger effect = lower value 1.01 | S. cerevisiae deletion strains, locus YLR342W, strain FKS1 (second series), stronger effect = lower value 1.02 | S. cerevisiae deletion strains, locus YLR342W, strain FKS1, stronger effect = lower value 0.979 | S. cerevisiae deletion strains, locus YLR357W, strain rsc2, stronger effect = lower value 0.922 | S. cerevisiae deletion strains, locus YLR370C, strain arc18, stronger effect = lower value 0.973 | S. cerevisiae deletion strains, locus YLR371W, strain rom2, stronger effect = lower value 1.03 | S. cerevisiae deletion strains, locus YLR384C, strain iki3, stronger effect = lower value 0.941 | S. cerevisiae deletion strains, locus YLR418C, strain cdc73, stronger effect = lower value 1.06 | S. cerevisiae deletion strains, locus YML016C, strain PPZ1, stronger effect = lower value 1.01 | S. cerevisiae deletion strains, locus YML032C, strain rad52, stronger effect = lower value 1.06 | S. cerevisiae deletion strains, locus YML120C, strain ndi1, stronger effect = lower value 0.982 | S. cerevisiae deletion strains, locus YML124C, strain tub3, stronger effect = lower value 1.03 | S. cerevisiae deletion strains, locus YMR058W, strain fet3, stronger effect = lower value 0.986 | S. cerevisiae deletion strains, locus YMR078C, strain ctf18, stronger effect = lower value 1.04 | S. cerevisiae deletion strains, locus YMR125W, strain sto1, stronger effect = lower value 0.896 | S. cerevisiae deletion strains, locus YMR129W, stronger effect = lower value 0.975 | S. cerevisiae deletion strains, locus YMR205C, strain PFK2, stronger effect = lower value 0.98 | S. cerevisiae deletion strains, locus YMR223W, strain ubp8, stronger effect = lower value 1.04 | S. cerevisiae deletion strains, locus YMR231W, strain pep5, stronger effect = lower value 0.965 | S. cerevisiae deletion strains, locus YMR263W, strain SAP30, stronger effect = lower value 1 | S. cerevisiae deletion strains, locus YMR307W, strain GAS1, stronger effect = lower value 1.07 | S. cerevisiae deletion strains, locus YNL067W, strain RPL9B, stronger effect = lower value 1.02 | S. cerevisiae deletion strains, locus YNL071W, strain lat1, stronger effect = lower value 0.998 | S. cerevisiae deletion strains, locus YNL128W, strain TEP1, stronger effect = lower value 1.02 | S. cerevisiae deletion strains, locus YNL153C, strain GIM3, stronger effect = lower value 1.01 | S. cerevisiae deletion strains, locus YNL183C, strain NPR1, stronger effect = lower value 0.953 | S. cerevisiae deletion strains, locus YNL209W, strain ssb2, stronger effect = lower value 0.973 | S. cerevisiae deletion strains, locus YNL233W, strain BNI4, stronger effect = lower value 1.01 | S. cerevisiae deletion strains, locus YNL250W, strain rad50, stronger effect = lower value 1.07 | S. cerevisiae deletion strains, locus YNL271C, strain bni1, stronger effect = lower value 1.04 | S. cerevisiae deletion strains, locus YNL298W, strain CLA4, stronger effect = lower value 1.06 | S. cerevisiae deletion strains, locus YNL307C, strain MCK1, stronger effect = lower value 1.05 | S. cerevisiae deletion strains, locus YNL322C, strain KRE1 (second series), stronger effect = lower value 0.974 | S. cerevisiae deletion strains, locus YNL322C, strain KRE1, stronger effect = lower value 1.01 | S. cerevisiae deletion strains, locus YNR049C, strain mso1, stronger effect = lower value 0.977 | S. cerevisiae deletion strains, locus YNR052C, strain pop2, stronger effect = lower value 1.05 | S. cerevisiae deletion strains, locus YOL006C, strain TOP1, stronger effect = lower value 1.07 | S. cerevisiae deletion strains, locus YOL012C, strain htz1 1.17 | S. cerevisiae deletion strains, locus YOL147C, strain pex11, stronger effect = lower value 1.04 | S. cerevisiae deletion strains, locus YOR001W, strain rrp6, stronger effect = lower value 0.945 | S. cerevisiae deletion strains, locus YOR061W, strain CKA2, stronger effect = lower value 1.01 | S. cerevisiae deletion strains, locus YOR069W, strain VPS5, stronger effect = lower value 1.01 | S. cerevisiae deletion strains, locus YOR070C, strain gyp1, stronger effect = lower value 0.989 | S. cerevisiae deletion strains, locus YOR080W, strain dia2, stronger effect = lower value 0.973 | S. cerevisiae deletion strains, locus YOR083W, strain WHI5, stronger effect = lower value 0.976 | S. cerevisiae deletion strains, locus YOR106W, strain vam3, stronger effect = lower value 0.903 | S. cerevisiae deletion strains, locus YOR136W, strain idh2, stronger effect = lower value 1.04 | S. cerevisiae deletion strains, locus YOR144C, strain elg1, stronger effect = lower value 1.04 | S. cerevisiae deletion strains, locus YOR184W, strain ser1, stronger effect = lower value 1.07 | S. cerevisiae deletion strains, locus YOR231W, strain MKK1, stronger effect = lower value 1.01 | S. cerevisiae deletion strains, locus YOR265W, strain rbl2, stronger effect = lower value 0.974 | S. cerevisiae deletion strains, locus YOR270C, strain vph1, stronger effect = lower value 0.902 | S. cerevisiae deletion strains, locus YOR290C, strain snf2, stronger effect = lower value 0.998 | S. cerevisiae deletion strains, locus YOR316C, strain cot1, stronger effect = lower value 1.03 | S. cerevisiae deletion strains, locus YPL051W, strain arl3, stronger effect = lower value 0.977 | S. cerevisiae deletion strains, locus YPL055C, strain LGE1, stronger effect = lower value 1.04 | S. cerevisiae deletion strains, locus YPL078C, strain atp4, stronger effect = lower value 0.943 | S. cerevisiae deletion strains, locus YPL106C, strain sse1, stronger effect = lower value 0.976 | S. cerevisiae deletion strains, locus YPL240C, strain hsp82, stronger effect = lower value 0.972 | S. cerevisiae deletion strains, locus YPL241C, strain CIN2, stronger effect = lower value 1.01 | S. cerevisiae deletion strains, locus YPL256C, strain CLN2, stronger effect = lower value 0.991 | S. cerevisiae deletion strains, locus YPR119W, strain clb2, stronger effect = lower value 1.03 | S. cerevisiae deletion strains, locus YPR141C, strain kar3, stronger effect = lower value 1.06 | S. cerevisiae deletion strains, locus YPR163C, strain tif3, stronger effect = lower value 1.05 | S. cerevisiae deletion strains, locus YPR167C, strain met16, stronger effect = lower value 1.04 | S. cerevisiae deletion strains, strain wtn01, stronger effect = lower value 1.03 | S. cerevisiae strains, strain wild type, stronger effect = lower value 1.01
